The list shows a part of the results. Calls of active or inactive are those of the source. Cut-off read from the data, not from the text of the source: active = IC50 below about 9 µM; inactive = the rest.
test: compound binding to PGV04 antibody – biochemical, TR-FRET, distinct HIV envelope site, counter-screen for PG9 antibody binder project, dose response (AID 651937); conditions: TR-FRET binding to control antibody PGV04

Row | SMILES | IC50
1 | Cc1cccc(Nc2nc3c(S(=O)(=O)c4ccccc4)nnn3c3ccccc23)c1C | 2.86 µM (active)
2 | COC(=O)C1=C(C)N(Cc2ccccc2C(F)(F)F)C(=NCc2ccc(OC)cc2)NC1c1cccc(C(F)(F)F)c1 (configuration not stated) | > 67 µM (inactive)
3 | COc1ccc(-c2c(C)nn3c(N4CCC(C(=O)N5CCCCC5)CC4)cc(C)nc23)cc1OC | 56.5 µM (inactive)
4 | S=c1[nH]c2ccccc2c2ccccc12 | 36.4 µM (inactive)
5 | CC1(C)Cc2ccccc2-c2[nH]c(=S)[nH]c(=O)c21 | 38.1 µM (inactive)
6 | O=C(Nc1nnc(-c2ccccc2F)s1)c1ccccc1F | 14.3 µM (inactive)
7 | O=C(Oc1ccccc1)Oc1ccc2c(c1)oc(=O)c1ccccc12 | 2.5 µM (active)
